The supplement of paper PMC11417369
The full ranking holds about 25,000 sequences; the median of “ln(normalized median fluorescence intensity)” is about 9.7, and the highest 2% start at about 11. The full list was thinned out, with the highest values kept by preference.

These sequences were tested on PfAP2-HC AP2 domain (GST-tagged) (assay: gcPBM binding intensity (ln(normalized median fluorescence intensity)); higher = stronger DNA binding).
Outline: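 Binding of GST-tagged P. falciparum DNA-binding domains, expressed in E. coli and used at about 25 μg on average, was carried out for 1 h in 1× PBS containing 1% milk, 0.2 mg/ml BSA, 0.5% salmon testes DNA and 0.03% Triton X-100. The target was an Agilent 4 × 180k array of primer-extended double-stranded 36-bp intergenic genomic probes plus negative controls, read with Alexa488 anti-GST antibody at 488 nm. Binding intensity is the highest Masliner-normalised natural-log median intensity across replicate spots of either probe orientation.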

Sequence | gcPBM binding intensity (ln)
ATATACTATTATGTGTGTACATAATAATTTATTATA [XGTACX_site3776] | 9.75
TATATAACTAAAATAACACACATATATAAAAATATA [CACACA_site7416] | 9.88
TAATTACCATATGGTACACACATATATATCTGTATA [CACACA_site5849] | 9.96
CACGCATACAGACACACACACACACGGATATAAATA [CACACA_site6445] | 11.6
ATAATCCTTAGACACACACACACACGAATAAATAAA [CACACA_site6364] | 11.3
TTTTTTTTTGAATACAGTACACAAGTGTTAAGTTTA [XGTACX_site7069] | 9.36
AAATAAATAATATGTAAACACACAAAAAATAAAAAT [CACACA_site8307] | 10.3
AATATAAAAATGTTTACACACACACCGAAATATATT [CACACA_site8800] | 11.2
TACTTACATATAATAACACACAAGAAAAAAATAAAA [CACACA_site1033] | 9.83
TTGTTTCTTTTTTTTTGTACATATATATTGTATATT [XGTACX_site7602] | 9.89
ATATATCTACAAATATGTACACACACACATATATAT [XGTACX_site1075] | 11.1
AAAAGAGAAATGGGCACACACACACCGATTATATAT [CACACA_site4942] | 11
TTGTTTATTTGTAAAGCTAACAAGAAATGTGAATAT [CACACA_negctrl_site931] | 9.51
TGAATATTTACTTTAGCACACAATTTGTATTTGATT [CACACA_site960] | 9.86
CGCACAAAAATATACACACACACATATATATTTATT [CACACA_site3645] | 10.4
TAATATATTAATATATGTACATATTTATATATCTAC [XGTACX_site7117] | 9.81
AATAAACATAAATAAAAATTATAAAATATATATATG [CACACA_negctrl_site1709] | 9.75
AATATTGTTCACAAGGTGCTTTTTATTCATACTAAT | 9.8
TAGACTCCCAGACACACACACACACCCATATAATAT [CACACA_site593] | 10.5
ATATATATATATATGTGTACATATAAGATAGAAGAA [XGTACX_site3198] | 10.2
AAAATACACAACATATATATATATATATATATATAT [XGTACX_negctrl_site21] | 9.62
CTTATAATATTACGGGTGCTATAAATACATTATATT | 9.72
AAGAATTATTTTTTATGTACTTATATGTCAATTTTC [XGTACX_site6676] | 9.68

Sequence | gcPBM binding intensity (ln)
AAGGATCACGCACAAACACACATATTTATATTTATA [CACACA_site6405] | 9.95
AAAAGAGAAATGGGCACACACACACCCATTATATAT [CACACA_site1530] | 10.2
ATTACATACACGCGCACACACAAAAAAAAAAAAAAA [CACACA_site1334] | 9.98
AAAAAAATAGTCTTCTTGCACTTTTTAATTTATTTT | 9.6
ACATCAAGCGGACACACACACACACCGACAGACACA [CACACA_site4361] | 10.9
AAAAAAAAAAAAAAAAGTACAAATTTAAAAATGTGT [XGTACX_site112] | 9.44
TATATATATATATATACACACATACAGATATATATT [CACACA_site4629] | 9.88
TTATAACTTTTCACAAGTACATATATATATGTATAA [XGTACX_site2306] | 9.53
CAGGCGTGAAATATACGTACACACATTATTTATATT [XGTACX_site5337] | 9.94
AGGATATGCGGACACACACACATATATATATATATA [CACACA_site5247] | 11
ATTTCATAAATTAAACGTACATAATACACACACATG [XGTACX_site4155] | 11
ACATATACAAGACACACACACAACGTTTTAATAAAT [CACACA_site7017] | 11.2
AAACAAAAAATTTAAAGTACAAAAATTATGATTGTT [XGTACX_site465] | 9.62
AAACTTGTAAGAAACACACACACACCCATATATATA [CACACA_site797] | 10.5
CACCCATACACATACAAACACACATTCTATATATAT [CACACA_site1600] | 10.1
AAATATATTTTTTTTTGTACTCAAAAAGAAAAAAAA [XGTACX_site8540] | 9.05
TACATATATAAAAAAACACACACATATATATATATA [CACACA_site8315] | 9.93
TTATATTATAGACACACACACAAAAAAAAAAAAAAA [CACACA_site3816] | 10.1
ATTATGCACCAACACACACACACACCCCTAAAAAAT [CACACA_site2568] | 10.8
CACGCGCACGAACACACACACACACGCATATAAATA [CACACA_site7103] | 11
TGAACACCCACAAATACACACAAAAAAAATAAATAA [CACACA_site248] | 10.6
ACCATACATACATACACACACACACCCATATATATA [CACACA_site2917] | 10.6
AAAAAAATTAGACACACACACACATATAAATATGTA [CACACA_site6618] | 10.8

Sequence | gcPBM binding intensity (ln)
GTATGTATAATATACACACTCACAAGCATTCAAATA [CACACA_site267] | 9.76
AATAACCACAGACACACACACATATAAATATAAATA [CACACA_site7631] | 10.9
TGACATAAATTTAATACACACACAAAGAAAAAAAAA [CACACA_site9354] | 10.2
CAAAAGGATAGGCACACACACACACCGATATATATA [CACACA_site8685] | 10.7
AGGTGATTAATATATACACACATACATATATATATA [CACACA_site8913] | 10
ACCTATTTCAAACACACACACACACTAGCAAACATA [CACACA_site4695] | 10.9
TTCTTTAAAATATTATGTACACATTGCGAACAGTTT [XGTACX_site5418] | 9.76
ATAATTAACAAATACACACACACACCCAGACAAAAA [CACACA_site4445] | 10.8
ATTAATTATATATATACACACACATACACCCAAATA [CACACA_site9126] | 10.3
AAAACATACCTATATACACACATATAAATATAAATA [CACACA_site6956] | 10.1
CATACTCACCAACACACACACACACCCATATAGAAT [CACACA_site592] | 11.1
TCTATTTTTTATATGGTGCATTGTTCTTATTAATAT [GTGCAC_site9392] | 9.77
GTAAAATTAAAAATAACACACAAAAAAAAAAAAAAA [CACACA_site800] | 9.85
TACAGATACAGATACACACACACACCGAAATAAATA [CACACA_site4865] | 11
GCATAAGAAATAAATAGTACACACATAGACACACAC [XGTACX_site3095] | 11.3
TTGTGGATTTTGTGCGCACACACATGCAAAAAGAAA [CACACA_site1147] | 10
AATTATATATTATAATGTACATATATATAACTATAC [XGTACX_site1865] | 9.67
CTATTTCAGAAACACACACACACAAACAAACATATA [CACACA_site978] | 10.4
TACATTCGGAGTAAAAAAAAATTTATACAATTACTT [XGTACX_negctrl_site29] | 9.44
TATTAAATTATATAGACACACATTATATATATATAT [CACACA_site4345] | 9.78
TCTTTTTTTTTACATACTTTTTTCCTTTTTTTTTTA [CACACA_negctrl_site1429] | 9.71
ATAAAATTTATATAAGCACACAAATATATATTTATA [CACACA_site9083] | 9.7
TTTAATTTATATTTTGTGCACATCTTATTATATATA [GTGCAC_site9630] | 9.88

Sequence | gcPBM binding intensity (ln)
ATAAAATGGGCAAACACACACAAAAAAAAGATATAT [CACACA_site1648] | 10.3
AATATATATAAATAAACACACACAAATATAATAAAA [CACACA_site9176] | 10.8
ACATCAAGCAGACACACACACACACGCACACGCACA [CACACA_site6309] | 11.2
TTTTAATGAAAACACACACACACATATATATATATA [CACACA_site5295] | 11.1
TTTTTTTTTTATGGTACACACACGCGTATGGTTGCA [CACACA_site1876] | 10
AAAAAAAAAAAATACACACACATAAAAAAAAAAATA [CACACA_site1858] | 10.9
TGGTAATCCACATACACACACACATACACATATATA [CACACA_site2727] | 10.3
ATAATCCTGAAACACACACACACACCCATAAATAAA [CACACA_site481] | 11.1
TATATTTGTACATGATATTTTTTTTTTCTTTTAAAA [CACACA_negctrl_site754] | 9.43
AAAACAGACAAACACACACACACATATATATATATA [CACACA_site3393] | 10.6
CATATACGCAAACACACACACATATATATATATATA [CACACA_site501] | 11.6
AACATACAGAAACACACACACACACCCACACCCACA [CACACA_site493] | 11.5
AGTATACACAAACACACACACACAAAAAAAAAAAAA [CACACA_site8036] | 10.7
ATAAATATGGAGCACACACACATAAACATACCTATA [CACACA_site6336] | 10.8
AACATATTAATGTACACACACCCACGCACAAACAAA [CACACA_site7320] | 10.4
TATATATACAGACACATACACACAAATAAAAAAACA [CACACA_site3413] | 10.3
AAACTTGTAAGAAACACACACACACGCATATAAATA [CACACA_site6518] | 10.7
AAAATACACAGACACACACACATATAAATAAATATT [CACACA_site7871] | 10.8
AAAAAAGGAAAAGATACACACCGTAAATTAAAATTT [CACACA_site5908] | 10.2
ATATATATATAATAAACACACACATATACATATATG [CACACA_site9145] | 10.5
